Among all 1,200 compounds or so, about 290 (24%) were called active. About 9% were inconclusive and are not listed. These entries were drawn from the full list. Measured potencies and affinities stand elsewhere. A number with no mark means an inactive call. The rule behind the calls is not given here.

This test in a line: LCL viability reduction – cell-based, plate reader, cherry-picks, set 2, cytotoxicity control, dose response (AID 504882).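 Note: 0% = neutral control wells and -100% = positive control wells.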 The conditions noted are these: EBV lymphoblastoid cells (LCL) viability; series mostly up to 19.5 µM; activity change, negative = cytotoxicity: at the top concentration.
On to `CCc1c(C)nc2cc(-c3ccc(OC)c(OC)c3)nn2c1NCC1CC1`, for which the “activity change, negative = cytotoxicity” value is -40.8%.
The figure for `CCN(CC(=O)NCc1ccc(F)cc1)CC(=O)Nc1cc(S(=O)(=O)N(C)C)ccc1C` is 15%.
Take `COc1cc(NCCCCCCN)c2ncccc2c1OC`: the “activity change, negative = cytotoxicity” value is 25.1%.
The figure for `CN(C)/C=C/C(=O)c1ccc2noc(-c3ccccc3)c2c1` is 15%; for `CCc1ccc(C(=O)COC(=O)c2cccc(N3C(=O)c4c(C)nc5ccccc5c4C3=O)c2)cc1` it is 41.6%.
The figure for `O=C(Cn1nc(C(F)(F)F)c2c1CCC2)NC1CCCCC1` is 13.4%; for `OCc1cc(C(O)CNCCCCCCOCCCCc2ccccc2)ccc1O` (stereo not given) it is 18.7%; for `Cc1cccc(-n2ncc3c(N4CCOCC4)ncnc32)c1` it is -6.17%.
`Cc1cccc(NC(=O)c2cnc3ccccn3c2=O)c1`: the “activity change, negative = cytotoxicity” value was 4.87%.
The figure for `CCOCCCn1c(=S)[nH]c2ncccc2c1=O` is 2.14%; for `Cc1ccn2c(c1)nc(=S)n2C(=O)c1ccccc1` it is -0.036%.
On to `CCC(C)N1C(=O)CCC1C(=O)N1CCN(c2ccc(F)cc2)CC1` (stereo not given), for which the “activity change, negative = cytotoxicity” value was 10.4%.
On to `CNC(=O)c1[nH]cnc1C(=O)N[C@@H](CCCCNC(=O)OC(C)(C)C)C(=O)OC(C)(C)C`, for which the “activity change, negative = cytotoxicity” value is 10.2%.
In the case of `CN(C)c1ccnc2sc(C(N)=O)c(N)c12` it was 1.46%; in that of `O=C(Nc1ccc(F)c(F)c1)C1CCCCC1`, 0.732%.
The figure for `O=C(C[n+]1ccccc1)N/N=C/c1ccc(O)cc1` is 30.2%; for `Cc1cc(OCC(=O)Nc2cnn(CCCC(=O)O)c2)ccc1Cl` it is 21.1%.
The figure for `COC(=O)c1cccc2c1-c1ccccc1/C2=N/O` is 5.57%.
Consider `Cc1cccc(S(=O)(=O)N2CCCc3ccccc32)c1`, for which the “activity change, negative = cytotoxicity” value is 0.222%.
In the case of `COc1ccc(S(=O)(=O)N2CCN(CC(=O)Nc3cc(OC)cc(OC)c3)CC2)cc1` it was 13%; in that of `COc1ccc(S(=O)(=O)NNC(=O)C2Cc3c(ccc4ccccc34)O2)cc1` (stereo not given), 2.34%; in that of `Cc1ccc(N2CCCCn3c2nc2c3c(=O)n(CC(=O)O)c(=O)n2C)cc1`, 13.5%.
The figure for `Cc1ccc(N(Cc2cc3ccccc3[nH]c2=O)C(=O)c2ccco2)c(C)c1` is 13.3%; for `COc1ccc(S(=O)(=O)N2CCC(C(=O)NC3CC3)CC2)cc1OC` it is 11.8%; for `COc1ccc(-c2cnc(NCc3cc4c(cc3[N+](=O)[O-])OCO4)n2C)cc1` it is 7.9%.
As for `CNC1(C)[C@H]2CC[C@H](C2)C1(C)C` (stereo not given in full), the “activity change, negative = cytotoxicity” value was 15.2%.
In the case of `Cc1ccc(S(=O)(=O)N2CCC[C@H]2C(=O)Nc2ccccc2C)cc1` it was 2.08%; in that of `Cc1ccc(C(=O)CSc2nnnn2C(C)C)c(C)c1`, 4.09%.
`CN1CCc2cccc3c2C1Cc1ccc(O)c(O)c1-3` (stereo not given): the “activity change, negative = cytotoxicity” value was 12.1%.
On to `O=C(Nc1cc(Cl)ccc1Cl)C1Cc2ccccc2O/C1=N\O` (stereo not given), for which the “activity change, negative = cytotoxicity” value was 5.33%.
`CC(NC(=O)CCOc1ccccc1)c1ccccc1` (stereo not given): the “activity change, negative = cytotoxicity” value was 8.45%.
The figure for `COc1cc2c(CCNC(C)=O)c[nH]c2cc1Cl` is 12.4%; for `COCC(=O)N(C)c1nnc(-c2ccccn2)s1` it is 26%; for `CC1(C)CC(NS(=O)(=O)c2ccc(F)cc2)CC(C)(C)N1` it is 26.8%.
The figure for `COc1ccc(C(=O)C(CN2CCOCC2)c2ccccc2)cc1F` (stereo not given) is -82.4%; for `O=C(CC(c1ccc(F)cc1)c1ccco1)N1CCOCC1` (stereo not given) it is 0.708%.
The figure for `O=C(Cn1cc(CNC(=O)C2CCCCC2)nn1)Nc1cc(C(F)(F)F)ccc1Cl` is 9.71%; for `C=CC[N+](C)(C)C/C(Cl)=C(\Cl)c1ccccc1` it is -1.08%.
Turning to `O=C1CCc2cc(OCCCCc3nnnn3C3CCCCC3)ccc2N1`, the “activity change, negative = cytotoxicity” value is 10.6%.
In the case of `Cc1nnc(NC(=O)CSc2nnc(Cc3cccn3C)n2CCc2ccccc2)s1`, the “activity change, negative = cytotoxicity” value was 45.3%.
As for `Cc1nnc(SCc2cnc(-c3ccc(C(C)C)cc3)s2)n1C`, the “activity change, negative = cytotoxicity” value is 4.92%.
Regarding `COc1cc(/C=C2/SC(=S)N(Cc3ccccc3)C2=O)ccc1OCC(=O)O`, the “activity change, negative = cytotoxicity” value is 8.06%.
In the case of `COc1ccc(/C=N/N=C/c2ccc(OC)c(OC)c2)cc1OC` it was 20.2%.
The figure for `CCOc1ccc(S(=O)(=O)N2CCC(C(=O)NCCc3ccc(S(N)(=O)=O)cc3)CC2)cc1` is 10.4%.
With `NC(=O)c1ccccc1N/C=C/C(=O)c1cccs1`, the “activity change, negative = cytotoxicity” value is -4.97%.
As for `O=C(N/C(=C/c1ccc(Br)cc1)C(=O)N1CCOCC1)c1ccc(Br)o1`, the “activity change, negative = cytotoxicity” value is 17.4%.
The figure for `O=C(Nc1ncc(Br)s1)C(Cc1ccccc1)n1cccc1` (stereo not given) is -1.84%.
In the case of `CN(C)CCC(c1ccccc1)c1ccccn1` (stereo not given) it was 7.71%; in that of `CCC(C)n1ncn(-c2ccc(N3CCN(c4ccc(OCC5COC(Cn6cncn6)(c6ccc(Cl)cc6Cl)O5)cc4)CC3)cc2)c1=O` (stereo not given), 8.73%.
In the case of `Cn1cccc1/C=N/n1c(-c2ccc(Cl)cc2Cl)n[nH]c1=S`, the “activity change, negative = cytotoxicity” value was 13.1%.
The figure for `CCn1c(=O)c2c(cnn2C)c2ccccc21` is -1.53%; for `CC(=C/c1ccccc1)/C=N/n1c(-c2ccncc2)n[nH]c1=S` it is 5.21%.
The figure for `OC(CCCN1CCCCC1)(c1ccccc1)c1ccccc1` is 14.8%; for `COc1ccc(N2C(=O)C(Cl)=C(NCc3ccccc3)C2=O)cc1` it is 21.9%.
In the case of `COC(=O)[C@@]1(C)[C@H]2C(=O)N(Cc3ccccc3)C(=O)[C@H]2[C@H]2CN=C(SCc3ccc(Cl)cc3)N21` it was 14.4%; in that of `CC(C)Nc1nnc(SCC(=O)c2c(N)n(Cc3ccccc3)c(=O)n(C)c2=O)s1`, -5.09%.
As for `CCN(C(=O)c1cc(OC)c(OC)c(OC)c1)C1CCCCC1`, the “activity change, negative = cytotoxicity” value is 4.8%.
As to `COC(=O)C1=NNC(C(=O)OC)C1c1ccccc1` (stereo not given), the “activity change, negative = cytotoxicity” value is 10.5%.
The figure for `Cn1c(=O)c2c(ncn2CC(=O)Nc2cc(S(=O)(=O)N3CCCCC3)ccc2O)n(C)c1=O` is 22.4%.
With `COCCN1Cc2cccc(C(=O)N3CCN(c4cc(C)ccc4C)CC3)c2C1=O`, the “activity change, negative = cytotoxicity” value was -0.546%.
In the case of `O=C(Nc1cc(C(F)(F)F)cc(C(F)(F)F)c1)Nc1cnn(-c2ccc([N+](=O)[O-])cc2)c1C(F)(F)F` it was -5.69%; in that of `CCOCCCn1cnc2c3cc(F)ccc3n(C)c2c1=O`, 4.71%; in that of `CCOC(=O)CCSc1nc(N2CCOCC2)c2c(c1C#N)CC(C)(C)OC2`, 20.7%.
In the case of `COc1ccc(-c2cn3nc4c(nc3n2)CCCC4)cc1` it was -0.376%; in that of `COc1cccc(C(=O)OCn2nnc3ccccc3c2=O)c1OC`, 17.8%; in that of `Nc1nc(N)nc(-c2cc(Cl)ccc2Cl)n1`, 11.4%.
Regarding `O=C(COc1ccc2ccccc2c1)NCCNC(=O)COc1ccc2ccccc2c1`, the “activity change, negative = cytotoxicity” value was 13.9%.
On to `O=c1c2cnn(-c3ccccc3)c2nc(-c2cccs2)n1-c1ccc(Br)cc1`, for which the “activity change, negative = cytotoxicity” value is -8.44%.
As to `CC1CC(C)CN(S(=O)(=O)c2ccc(NC(=O)CCN3C(=O)C4CC=CCC4C3=O)cc2)C1` (stereo not given), the “activity change, negative = cytotoxicity” value was 10.9%.
Take `COc1ccc(S(=O)(=O)NCC(c2cccnc2)N2CCN(c3ccc(F)cc3)CC2)cc1C` (stereo not given): the “activity change, negative = cytotoxicity” value is 13.6%.

The values above are taken from PubChem BioAssay AID504882 (Broad Institute, 2011).
